Screening results as filed in PubChem BioAssay.
In the library only some 7.4% were active in any assay of this set; here they are far more common.
FLuc modulator: inhibits or activates purified firefly luciferase, miR-21 counter-screen; P08659; purified FLuc, Km substrates, luminescence inhibition; Potency, µM (highest dose often 57.5 µM), without a hit: top-dose activity change, negative = inhibition, hits mostly inhibitors; actives 6.9% (n = 360,000);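 also: plate controls were vehicle for no effect and reference inhibitor for full effect; nearly all actives have a fitted effect of over 55% in size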
Target sequence (P08659 whole entry, looked up): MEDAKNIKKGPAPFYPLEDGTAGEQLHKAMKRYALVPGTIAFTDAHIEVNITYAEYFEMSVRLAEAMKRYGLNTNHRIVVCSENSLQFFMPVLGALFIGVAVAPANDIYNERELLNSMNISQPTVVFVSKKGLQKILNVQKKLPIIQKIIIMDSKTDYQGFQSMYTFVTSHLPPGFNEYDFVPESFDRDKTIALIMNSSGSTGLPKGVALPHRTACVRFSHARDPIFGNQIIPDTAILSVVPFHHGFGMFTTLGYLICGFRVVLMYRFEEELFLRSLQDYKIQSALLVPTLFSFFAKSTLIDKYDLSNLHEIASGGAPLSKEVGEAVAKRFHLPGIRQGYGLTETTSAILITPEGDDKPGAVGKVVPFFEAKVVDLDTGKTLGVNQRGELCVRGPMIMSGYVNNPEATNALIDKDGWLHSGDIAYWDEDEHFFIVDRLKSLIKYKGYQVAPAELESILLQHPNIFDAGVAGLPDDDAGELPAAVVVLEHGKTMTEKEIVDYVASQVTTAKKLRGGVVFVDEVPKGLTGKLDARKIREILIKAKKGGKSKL
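Biochemical qHTS of compounds, final roughly 60 µM downward over six points, against 10 nM purified firefly luciferase using Km concentrations of substrates (10 uM D-luciferin, 10 uM ATP) in Tris acetate pH 7.5 buffer; luminescence output.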
Rab9 promoter act: Rab9 promoter activation | Potency, µM (top dose mostly 9.22 µM), for inactives: top-dose activation, negative = inhibition, actives largely listed as activators | AID 485297 | actives 2.8% (n = 320,000) | Huh7 Rab9 promoter-luciferase reporter, luminescence, 24 h; also: % of control where 0% means no effect; nearly all actives have a fitted effect of over 60% in size
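Huh7 cells stably carrying a Rab9 promoter-luciferase reporter, 1500 cells per well in OP-MEM I with 10% FBS, treated with compound 24 hours at 37C. Luciferase activity read by luminescence after 10 minutes with Amplite reagent.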
NPC1 promoter act: NPC1 promoter activation; Huh7 NPC1 promoter luciferase reporter, 24 h; Potency, µM (doses to about 9.22 µM), for inactives: top-dose activation, actives largely listed as activators; actives 2.4% (n = 320,000); AID 485313; also: % of control where 0% means no effect; nearly all actives have a fitted effect of over 60% in size
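Huh7 reporter cells (NPC1 promoter driving luciferase) are dosed with compound for 24 h at 37 °C, 5% CO2; luciferase detection reagent is then added and luminescence measured after 10 min at ambient temperature.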
SMN2 splice up: SMN2 splice variant enhancement. HEK293 SMN2-luciferase splicing reporter, luminescence, 30-36 h. Potency, µM (titrated, usually from 46.1 µM), for the others: top-dose activity change, positive = activation, most hits filed as activators. actives 2.8% (n = 210,000). AID 1458; also: % of control where 0% means no effect; nearly all actives have a fitted effect of over 55% in size
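HEK293 cells carry an SMN2 minigene-luciferase reporter in which exon 7 inclusion puts luciferase in frame. Cells were seeded at 2000 cells/well, attached for 10-12 hours, then exposed to compounds for 30-36 hours at 37C before ONE-Glo luminescence.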
ELG1 genotoxic: genotoxicity induction in ELG1-luciferase HEK293T cells. AID 504466. HEK293T ELG1-luciferase reporter, luminescence, 16 h. Potency, µM (series often up to 46 µM), for the others: at the highest dose activity change, positive = activation, hits mostly activators. actives 1.3% (n = 330,000); also: % of control where 0% means no effect; nearly all actives have a fitted effect of over 60% in size
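Step 1: seed 2,000 HEK293T ELG1-luciferase cells per well. Step 2: add compound or DMSO, incubate 16 hr at 37 °C. Step 3: ONE-Glo, 30 min at room temperature, read luminescence.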
* = called active by the depositor; ? = inconclusive; . = not tested or not shown; [ ] = remark or other dose. Calls follow the shape of the dose curve; as a rule, active = well fitted curve in the direction sought with a large enough effect; inconclusive = small, poorly fitted or top-dose-only effect, or another doubt; inactive = no such curve, though single readings can be large; an effect the other way counts as inactive or inconclusive. Potency is read from the fitted curve at half-maximal effect.

SMILES | FLuc modulator | Rab9 promoter act | NPC1 promoter act | SMN2 splice up | ELG1 genotoxic
CCN(CC)c1ccc(/C=N/N=C(N)N)c(O)c1 | -5% | -19% | -11% | -37% | 10%
COc1cccc(NC(=O)C2=C(C)C(=O)OC23CCN(C(C)=O)CC3)c1 | -5% | . | . | . | .
CCOC(=O)c1c(C)[nH]c(C)c1S(=O)(=O)N1CCC(C(=O)NCc2ccc(N(C)C)cc2)CC1 | 3% | . | . | . | .
Cc1cc(-c2ccc(Br)cc2)n[nH]1 | 19µM* | ? | ? | ? | ?
COc1cc(C)cc(OC)c1/C=C\C(=O)O | . | . | . | -50%[9.22 µM] | .
Cc1ccsc1C(=O)Nc1nc2ccccc2[nH]1 | 1.7µM* | 0.35µM* | 0.63µM* | . | 1.2µM*
Cc1cc(C)c2nc(N3CCN(C(=O)c4cccs4)CC3)sc2c1 | ? | 2% | -1% | . | 26%
c1ccc([C@H](CCN2CCCC2)c2ccccn2)cc1 | . | . | . | -4%[9.22 µM] | .
CCOc1ccccc1/C=N/Nc1ccnc(=O)[nH]1 | -3% | -5%[1.84 µM] | 5% | . | 7%
O=C(NC(=S)Nc1cccc2[nH]ncc12)c1ccccc1 | ? | 2.5µM* | 3.2µM* | ? | -4%
CC1CCN(C(=O)Cn2nnc(-c3ccc(C(C)C)cc3)n2)CC1 | 17µM* | 2% | 8% | . | -2%
COc1ccc(C)cc1-n1nnnc1SCC(=O)c1ccc2c(c1)OCCO2 | 17µM* | 5% | 4% | -1% | -4%
CCc1cc(C(=O)NNC(=S)NC2CCCCC2)cs1 | -11% | 3.5µM* | 3.5µM* | . | -4%
CSc1nc2ccc(Br)cc2[nH]1 | -6% | 0% | -3% | -28% | -5%
O=C(OCc1ccccc1)c1cccc(-c2nnc(-c3ccccc3)o2)c1 | -19% | ? | 1.6µM* | ? | ?
Cc1cc(C(=O)c2ccccc2)nc2ccccc12 | 1% | 3% | 0% | 3% | 6%
O=C(NNc1nc2c(F)cc(F)cc2s1)c1ccccc1 | 4% | -3% | -1% | 22% | -1%
COc1cc(/C=N/NC(=O)c2ccc(N)cc2)ccc1OC(=O)c1cccc(C)c1 | -15% | 1% | 2% | . | -2%
CC(=O)Nc1cccc(C(=O)N/N=C/c2cccc(C)n2)c1 | ? | 0% | 0% | . | 4%
COc1ccc(C(=O)N=c2sc3cc(Cl)ccc3n2C)cc1 | -13% | . | . | 1% | .
COc1ccc(Cl)cc1C(=O)Nc1nc2ccccc2[nH]1 | 0.085µM* | ? | ? | . | ?
CCOc1ccccc1NC(=O)Cn1c(=O)n(-c2ccc(F)cc2)c(=O)c2sc3ccccc3c21 | -2% | . | . | -4% | .
Nc1ccccc1SCC(=O)Nc1ccc2c(c1)OCCO2 | 19µM* | 3.2µM* | 2.2µM* | . | ?
CCCCOc1ccc(CSCCN=C(N)N)cc1 | 21µM* | -13% | -15% | . | 15µM*
COc1ccc(CNC(=O)Cc2c(C)c3c(cc(C)c4c(C)c(C)oc43)oc2=O)cc1 | -1% | . | . | 4% | .
SMILES | FLuc modulator | Rab9 promoter act | NPC1 promoter act | SMN2 splice up | ELG1 genotoxic
CCCCOc1ccc(/C=c2\sc3ncnn3c2=O)cc1 | -10% | -4% | -2% | -7% | 2%
O=C(COc1ccc(Cl)cc1Cl)NC(=O)N1CCCCC1 | 3.4µM* | ? | 25% | 2.2µM* | 2.9µM*
O=C(CCc1ccccc1)NC(=S)Nc1cccc(C(=O)O)c1 | 4.8µM* | 3.2µM* | 1.4µM* | . | ?
COc1ccc(-c2csc(NC(=O)c3ccc(OCC(=O)N4CCOCC4)c(OC)c3)n2)cc1 | 17µM* | 11% | -1% | -31% | -11%
O=C(COc1ccccc1Cl)c1ccc[nH]1 | ? | ? | 19% | ? | ?
Cc1occc1C(=O)N/N=C/c1ccc(OCc2ccccc2)cc1 | ? | 2.8µM* | ? | . | ?
Cc1ccn2cc(-c3ccc(C)c(NS(=O)(=O)c4ccc(Cl)cc4)c3)nc2c1 | 11µM* | . | . | -31% | .
CC(C)(C)NC(=O)C(=O)N/N=C/c1ccc(F)cc1 | -8% | 2% | 8% | 5% | 1%
CC(=O)N1CCC2(CC1)CCN(c1ncccn1)CC2 | . | . | . | -10% | .
O=C(CCN1CCc2ccccc2C1)c1ccc2c(c1)OCCO2 | ? | 2% | 12% | -5% | -1%
Cc1cccc(/C=N/NC(=O)C[n+]2ccccc2)c1 | 3% | 1% | -2% | . | 1%
Cc1ccc(NC(=O)c2ccc3nsnc3c2)c(Cl)c1 | 1.5µM* | 0.32µM* | 0.5µM* | . | ?
CC(C)(C)C(=O)Nc1nc(-c2ccccc2)ns1 | 5.4µM* | 0.63µM* | 0.5µM* | 1.6µM* | 14%
O=C(Nc1cccnc1)c1ccccc1-c1ccccc1 | 5% | -4% | 0% | -7% | 0%
COC(=O)c1ccc(C(=O)Nc2ccc(F)cc2)cc1 | 12µM* | ? | 2.5µM* | . | 14%
Cc1ccc(-n2ncc(C(=O)NCc3ccccc3C)c2-n2cccc2)cc1 | -19% | . | . | . | .
Cc1ccc(Nc2c(-c3ccc(C)o3)nc3cnccn23)cc1 | -17% | 4% | -6% | 10% | ?
O=C(O)Cn1cc(/C=N/Nc2ccc([N+](=O)[O-])cn2)c2ccccc21 | 13µM* | -3% | 2% | . | 0%
CCOC(=O)Cc1csc(NC(=O)c2sc3nc4ccc(C)cc4cc3c2N)n1 | ? | 11% | 3% | 13% | ?
Cc1cc(C(=O)NCc2ccco2)no1 | -2% | -8% | -5% | . | 0%
Cc1ccc(-n2c(C)cc(/C=C3\NC(=O)NC3=O)c2C)c(C)c1 | 8.5µM* | 2% | 1% | -9% | 8%
CN(C)c1ccc(C=Nc2ccccc2C(N)=O)cc1 | 1.5µM* | 0.79µM* | 3.2µM* | 13µM* | 10µM*
CCOc1ccc(-c2cc(-c3nc(-c4cc(OC)c(OC)c(OC)c4)no3)[nH]n2)cc1 | 21µM* | . | . | . | .
O=C(COC(=O)c1cnccn1)c1ccc(Cl)cc1 | 19µM* | 0% | -5% | 3% | 2%
CCOC(=O)Cc1csc(NC(=O)c2ccncc2)n1 | -3% | -3% | 0% | -27% | -6%
COc1ccc(C)cc1S(=O)(=O)N1CCN(c2ccccc2)CC1 | -1% | 2% | -3% | . | -1%
Cc1ccc2nc(C3CCN(C(=O)NCc4ccccc4)CC3)[nH]c2c1 | 17µM* | -7% | 11% | 2% | 6%
